A selection: hits, their analogues and other compounds. The true share with any hit is near 6.7%.
T cruzi growth-1: blocks T. cruzi growth in NIH3T3 culture. T. cruzi beta-gal in NIH3T3, GalScreen luminescence, 90 h. inhibition, % at 8.34 µM. 77,000 tested, 5.9% active;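 active = mean inhibition above about 93%, with at least 55% of replicates each passing it, limit read from the data, passing the limit was not always enough; inconclusive = only one of those two conditions holds; inactive = neither condition holds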
Pf Dd2 growth: blocks growth of Plasmodium falciparum Dd2 parasites; P. falciparum Dd2 growth, SYBR Green, 72 h; stronger effect = lower value; activity change, % at 10 µM; 94,000 tested, 2.3% active; in the data active = activity change below about -80%; inconclusive = no clear call, values can overlap the other calls
C diff growth: C. difficile growth inhibition; 86,000 tested, 0.25% active; AID 1259249; Clostridium difficile clinical isolate growth, OD600, 24 h; stronger effect = lower value; growth activity, negative = inhibition, % at 16 µg/mL (by protocol);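 active = mean growth activity at or below -80% and every replicate also at or below -80%; inconclusive = mean at or below -80% but some replicate above -80%; inactive = mean growth activity above -80%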
T cruzi growth-2: Trypanosoma cruzi proliferation inhibition; shares compounds with T cruzi growth-1; T. cruzi beta-gal in NIH3T3, GalScreen luminescence, 90 h; inhibition, % at 8.35 µM; 5,600 tested, 72% active; AID 651739;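 active = mean replicate inhibition above about 95% and at least 55% of replicates individually reaching it, limit read from the data; inconclusive = only one of the two criteria is met; inactive = neither criterion is met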
T cruzi growth-3: blocks T. cruzi growth in NIH3T3 host cells | shares compounds with T cruzi growth-1 | T. cruzi beta-gal in NIH3T3, GalScreen luminescence, 90 h | inhibition, % at 2.09 µM | 5,600 tested, 21% active | AID 651740;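 active = mean inhibition above about 95%, with at least 55% of replicates also reaching it, limit read from the data; inconclusive = meets just one of the two conditions; inactive = meets neither condition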
3T3 cytotox: NIH/3T3 (mouse) viability loss | shares compounds with T cruzi growth-1 | NIH/3T3 viability, CellTiter-Glo ATP luminescence, 90 h | cytotoxicity (signal decrease), % at 8.35 µM | 5,600 tested, 14% active | AID 651742;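 active = mean signal decrease across replicates above about 35% based on untreated-well scatter, with enough replicates individually passing, limit read from the data; inconclusive = no rule stated though some were filed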
NIH3T3 tox 2: cytotoxicity in mouse NIH/3T3 fibroblasts | shares compounds with T cruzi growth-1 | NIH/3T3 viability, CellTiter-Glo ATP luminescence, 90 h | inhibition, % at 24.9 µM | 5,600 tested, 56% active | AID 651744;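 active = mean loss of cell viability signal at or above a set limit, and enough replicates individually reaching it; inconclusive = meets only the mean limit or only the replicate share; inactive = meets neither condition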
Numbers stand for hits; i = inactive; ? = inconclusive; nt = no result given; + = active, no number.

SMILES | T cruzi growth-1 | Pf Dd2 growth | C diff growth | T cruzi growth-2 | T cruzi growth-3 | 3T3 cytotox | NIH3T3 tox 2
OC[C@@H]1[C@H](c2ccc(/C=C/c3ccccc3)cc2)[C@@H]2CN(Cc3ccncc3)CCCCN12 | 120.7 | i | i | 107.2 | ? | ? | 104.0
CCCNC(=O)N1CC[C@@H]2[C@@H](CO)N(C)c3ccc(-c4ccc(F)cc4)cc3[C@@H]21 | i | i | i | nt | nt | nt | nt
C[C@@H]1CN([C@H](C)CO)S(=O)(=O)c2ccc(C#Cc3ccc(F)cc3)cc2O[C@@H]1CN(C)S(C)(=O)=O | ? | i | i | ? | i | 46 | 66
CO[C@@H]1CN(C)C(=O)c2ccc(NC(=O)c3ccccc3F)cc2OC[C@H](C)N(C(=O)c2ccccc2F)C[C@@H]1C | i | i | nt | nt | nt | nt | nt
CN1C(=O)c2cc(NC(=O)c3ccc(F)c(F)c3)ccc2OC[C@H]2O[C@H](CC(=O)N[C@H]3CCN(Cc4ccccc4)C3)CC[C@H]21 | 102 | nt | i | 107 | i | i | i
C[C@@H]1CN([C@@H](C)CO)C(=O)c2cccc(NC(=O)Nc3ccccc3)c2O[C@H]1CN(C)C(=O)Nc1ccc2c(c1)OCO2 | i | i | i | nt | nt | nt | nt
COc1ccccc1CNC(=O)C[C@@H]1C=C[C@H](NC(=O)CN(C)C)[C@H](CO)O1 | i | i | i | nt | nt | nt | nt
C[C@@H]1CN([C@@H](C)CO)S(=O)(=O)c2ccc(-c3ccc(C#N)cc3)cc2O[C@H]1CN(C)Cc1cccc(F)c1 | nt | i | i | nt | nt | nt | nt
CS(=O)(=O)Nc1ccc2c(c1)[C@H]1C[C@@H](CC(=O)NCc3ccc(Cl)cc3)O[C@H](CO)[C@H]1O2 | i | i | i | nt | nt | nt | nt
C[C@@H]1CCCCO[C@H](CN(C)Cc2ccc3c(c2)OCO3)[C@H](C)CN([C@H](C)CO)C(=O)c2cc(NC(=O)Nc3ccc(C(F)(F)F)cc3)ccc2O1 | ? | ? | i | 96 | 116 | ? | 95
CCc1sc(N2[C@H](C#N)[C@H](c3ccccc3-c3ccccc3)[C@H]2CO)nc1C | nt | i | i | nt | nt | nt | nt
COCC#Cc1cnc2c(c1)C(=O)N([C@@H](C)CO)C[C@H](C)[C@H](CN(C)C(=O)C1CC1)O2 | i | i | nt | nt | nt | nt | nt
Cn1cnc(CCNC(=O)C[C@H]2CC[C@@H]3[C@H](COC[C@H](O)CN3C(=O)Nc3ccc(C(F)(F)F)cc3)O2)c1 | ? | i | i | i | i | i | i
Cc1noc(C)c1S(=O)(=O)Nc1cccc2c1O[C@H](CN(C)Cc1ccc(Oc3ccccc3)cc1)[C@H](C)CN([C@H](C)CO)C2=O | i | i | i | nt | nt | nt | nt
COc1ccc(NC(=O)N(C)C[C@@H]2Oc3ccc(NC(=O)Cn4cnnn4)cc3CC(=O)N([C@@H](C)CO)C[C@H]2C)cc1 | i | i | i | nt | nt | nt | nt
COCC#Cc1ccc2c(c1)O[C@@H](CN(C)S(=O)(=O)c1cccc(F)c1)[C@@H](C)CN([C@@H](C)CO)S2(=O)=O | i | i | i | nt | nt | nt | nt
O=S(=O)(c1ccccc1)N1CCCCN2[C@H](CO)[C@H](c3ccc(C#Cc4cccnc4)cc3)[C@@H]2C1 | 102 | i | i | 107 | i | i | 35
O=C(CN1CCOCC1)N1CCCCN2[C@H](C1)[C@H](c1ccc(-c3ccccc3)cc1)[C@@H]2CO | i | i | i | nt | nt | nt | nt
O=C(C[C@H]1C[C@@H]2c3cc(NC(=O)NC4CCCC4)ccc3O[C@@H]2[C@H](CO)O1)NCc1cc(F)ccc1F | i | i | i | nt | nt | nt | nt
C[C@@H]1CN([C@H](C)CO)S(=O)(=O)c2ccc(C#Cc3ccccn3)cc2O[C@H]1CN(C)Cc1cccc(F)c1 | 121.2 | i | i | 103.0 | i | ? | 80.8
O=S(=O)(N[C@@H]1CC[C@@H](CCn2cc(C3(O)CCCC3)nn2)O[C@H]1CO)c1ccc(Cl)cc1 | i | i | nt | nt | nt | nt | nt
COCC#Cc1ccc([C@H]2[C@@H](CO)N3CCCCN(S(=O)(=O)c4ccccc4C)C[C@@H]23)cc1 | i | i | i | nt | nt | nt | nt
CC=Cc1ccc2n(c1=O)C[C@H]1[C@H](CO)[C@@H](C(=O)NCCCN(C)C)[C@@H]2N1C(=O)c1ccccc1F (mixture of isomers) | + | nt | i | ? | i | i | i
C[C@@H]1CN([C@@H](C)CO)C(=O)Cc2cc(NC(=O)CCN3CCOCC3)ccc2O[C@H]1CN(C)S(=O)(=O)c1ccc(Cl)cc1 | i | i | i | nt | nt | nt | nt
O=C(C[C@H]1CC[C@H]2[C@@H](COC[C@H](O)CN2S(=O)(=O)c2ccccc2)O1)NCc1ccc2c(c1)OCO2 | i | i | nt | nt | nt | nt | nt
SMILES | T cruzi growth-1 | Pf Dd2 growth | C diff growth | T cruzi growth-2 | T cruzi growth-3 | 3T3 cytotox | NIH3T3 tox 2
C[C@@H]1CN([C@H](C)CO)S(=O)(=O)c2ccc(-c3cccc(F)c3)cc2O[C@@H]1CN(C)C(=O)c1cccc(F)c1 | i | i | i | nt | nt | nt | nt
COc1ccc(C#Cc2ccc3c(c2)O[C@H](CN(C)C(=O)Nc2cccc(OC)c2)[C@@H](C)CN([C@@H](C)CO)S3(=O)=O)cc1 | 109.4 | -85.2 | nt | 100.1 | 110.1 | ? | i
CC(C)NC(=O)N(C)C[C@@H]1Oc2ncc(-c3ccc(C(=O)N(C)C)cc3)cc2C(=O)N([C@H](C)CO)C[C@@H]1C | i | i | i | nt | nt | nt | nt
CCCNC(=O)N1CC2(CCN(C(=O)c3cnccn3)CC2)c2c([nH]c3cc(OC)ccc23)[C@H]1CO | nt | i | i | nt | nt | nt | nt
C[C@H]1CN([C@@H](C)CO)C(=O)c2cccc(NC(=O)c3ccc(-c4nccs4)cc3)c2O[C@@H]1CN(C)Cc1ccc(-c2ccccc2)cc1 | 99 | -84 | i | 107 | i | i | i
O=C(C[C@H]1C=C[C@@H](NC(=O)C2CC2)[C@@H](CO)O1)Nc1nccs1 | 121 | i | nt | i | i | i | i
O=C(Nc1ccc(C(F)(F)F)cc1)N[C@@H]1CC[C@@H](CCn2cc(C3(O)CCCC3)nn2)O[C@H]1CO | i | i | i | nt | nt | nt | nt
C[C@H]1CN([C@@H](C)CO)C(=O)c2cccc(NC(=O)Nc3ccc(C(F)(F)F)cc3)c2O[C@@H]1CN(C)Cc1ccc(Cl)c(Cl)c1 | ? | i | i | 98 | 106 | 45 | 105
C[C@@H]1CN([C@@H](C)CO)C(=O)c2cc(-c3cccnc3)cnc2O[C@@H]1CN(C)C(=O)C1CCOCC1 | i | i | i | nt | nt | nt | nt
C[C@@H]1CN([C@@H](C)CO)S(=O)(=O)c2ccc(C3=CCCC3)cc2O[C@@H]1CN(C)C(=O)c1ccncc1 | i | i | i | nt | nt | nt | nt
C[C@@H]1CCCCO[C@@H](CN(C)S(=O)(=O)c2ccccc2)[C@H](C)CN([C@@H](C)CO)C(=O)c2cc(NS(=O)(=O)c3ccc(Cl)cc3)ccc2O1 | 116 | i | i | 101 | i | i | i
C[C@H](CO)N1C[C@H](C)[C@H](CN(C)S(=O)(=O)c2cccs2)Oc2ncc(C#Cc3ccc(F)cc3)cc2C1=O | 112 | i | i | 106 | i | i | i
CC(C)CC#Cc1ccc2c(c1)O[C@@H](CN(C)C(=O)c1cnccn1)[C@@H](C)CN([C@@H](C)CO)S2(=O)=O | nt | i | i | nt | nt | nt | nt
CCCC#Cc1ccc2c(c1)O[C@H](CN(C)S(=O)(=O)c1cccc(F)c1)[C@H](C)CN([C@@H](C)CO)S2(=O)=O | 124 | i | i | 96 | 99 | 43 | 76
CC(C)C#Cc1ccc([C@H]2[C@H](C#N)N(C(=O)C3CCC3)[C@H]2CO)cc1 | 97 | i | i | 108 | i | i | i
CCN(C[C@@H]1[C@@H](c2ccc(C3=CCCC3)cc2)[C@@H](CO)N1C(C)=O)C(C)=O | i | i | i | nt | nt | nt | nt

Source: PubChem BioAssay
